# Laboratory results reported in PubChem BioAssay AID1159580 (chemical genetic matrix, 2015).
# Where “and” joins values, the source holds several entries; their conditions need not be identical. Equal values may be shown once. The whole screen tested about 5,500 compounds, of which about 2,000 (36%) were called active. Not shown: some 18% with an inconclusive outcome. The list shows a part of the results. Values without a mark were called inactive. Cut-off read from the data, not from the text of the source: active = normalized growth mostly below about 0.91 (no sharp cut-off); inconclusive = no clear call, values can overlap the other calls; inactive = mostly above about 0.92.
# Test: chemical genetic growth profiling, strain panel (AID 1159580);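 note: tested at 20 µM; growth read once vehicle control cultures reached saturation at 30 °C; 1 = growth at the plate median or of vehicle wells; lower values mean less growth of the strain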
# Conditions: growth OD
compound,measurement,setting,value
COc1cccc(-c2cc(=O)c3cc(OC)ccc3o2)c1,normalized growth,"S. cerevisiae deletion strains, locus YAL013W, strain DEP1, active compounds read low",0.993
same,normalized growth,"S. cerevisiae deletion strains, locus YBR021W, strain FUR4, active compounds read low",0.816 (active)
same,normalized growth,"S. cerevisiae deletion strains, locus YBR229C, strain ROT2, active compounds read low",0.992
same,normalized growth,"S. cerevisiae deletion strains, locus YCL029C, strain bik1, active compounds read low",1.1 [resistant] (active)
same,normalized growth,"S. cerevisiae deletion strains, locus YDL035C, strain GPR1, active compounds read low",0.98
same,normalized growth,"S. cerevisiae deletion strains, locus YDL074C, strain BRE1, active compounds read low",0.914
same,normalized growth,"S. cerevisiae deletion strains, locus YDL101C, strain DUN1, active compounds read low",0.983
same,normalized growth,"S. cerevisiae deletion strains, locus YDL134C, strain PPH21, active compounds read low",0.95
same,normalized growth,"S. cerevisiae deletion strains, locus YDL185W, strain tfp1, active compounds read low",1.09
same,normalized growth,"S. cerevisiae deletion strains, locus YDL192W, strain arf1, active compounds read low",1.04
same,normalized growth,"S. cerevisiae deletion strains, locus YDR101C, strain arx1, active compounds read low",1.13 [resistant] (active)
same,normalized growth,"S. cerevisiae deletion strains, locus YDR150W, strain NUM1, active compounds read low",1
same,normalized growth,"S. cerevisiae deletion strains, locus YDR162C, strain NBP2, active compounds read low",0.968
same,normalized growth,"S. cerevisiae deletion strains, locus YDR318W, strain mcm21, active compounds read low",1.05
same,normalized growth,"S. cerevisiae deletion strains, locus YDR388W, active compounds read low",1.03
same,normalized growth,"S. cerevisiae deletion strains, locus YDR502C, strain sam2, active compounds read low",1.14 [resistant] (active)
same,normalized growth,"S. cerevisiae deletion strains, locus YEL061C, strain CIN8, active compounds read low",0.979
same,normalized growth,"S. cerevisiae deletion strains, locus YER155C, strain BEM2, active compounds read low",1.07
same,normalized growth,"S. cerevisiae deletion strains, locus YER167W, strain BCK2, active compounds read low",0.993
same,normalized growth,"S. cerevisiae deletion strains, locus YGL078C, strain dbp3, active compounds read low",1.07
same,normalized growth,"S. cerevisiae deletion strains, locus YGL086W, strain mad1, active compounds read low",1
same,normalized growth,"S. cerevisiae deletion strains, locus YGL248W, strain PDE1, active compounds read low",0.944
same,normalized growth,"S. cerevisiae deletion strains, locus YGR135W, strain pre9, active compounds read low",1.07
same,normalized growth,"S. cerevisiae deletion strains, locus YGR229C, strain SMI1, active compounds read low",0.858
same,normalized growth,"S. cerevisiae deletion strains, locus YGR252W, strain gcn5, active compounds read low",0.981
same,normalized growth,"S. cerevisiae deletion strains, locus YHR030C, strain SLT2, active compounds read low",0.958 and 0.966
same,normalized growth,"S. cerevisiae deletion strains, locus YHR079C, strain IRE1 (second series), active compounds read low",0.987
same,normalized growth,"S. cerevisiae deletion strains, locus YHR079C, strain IRE1, active compounds read low",0.967
same,normalized growth,"S. cerevisiae deletion strains, locus YHR094C, strain hxt1, active compounds read low",1.18 [resistant] (active)
same,normalized growth,"S. cerevisiae deletion strains, locus YHR129C, strain ARP1, active compounds read low",0.98
same,normalized growth,"S. cerevisiae deletion strains, locus YHR200W, strain rpn10, active compounds read low",1.14 [resistant] (active)
same,normalized growth,"S. cerevisiae deletion strains, locus YIL066C, strain RNR3, active compounds read low",0.94
same,normalized growth,"S. cerevisiae deletion strains, locus YIL073C, strain SPO22, active compounds read low",0.945
same,normalized growth,"S. cerevisiae deletion strains, locus YIL125W, strain kgd1, active compounds read low",1.05
same,normalized growth,"S. cerevisiae deletion strains, locus YIR030C, strain dcg1, active compounds read low",1.12 [resistant] (active)
same,normalized growth,"S. cerevisiae deletion strains, locus YJL095W, strain BCK1, active compounds read low",0.857 and 0.963
same,normalized growth,"S. cerevisiae deletion strains, locus YJL134W, strain LCB3, active compounds read low",1.01
same,normalized growth,"S. cerevisiae deletion strains, locus YJL168C, strain set2, active compounds read low",1.1 [resistant] (active)
same,normalized growth,"S. cerevisiae deletion strains, locus YJL187C, strain SWE1 (second series), active compounds read low",0.954
same,normalized growth,"S. cerevisiae deletion strains, locus YJR043C, strain POL32, active compounds read low",0.93
same,normalized growth,"S. cerevisiae deletion strains, locus YJR066W, strain TOR1, active compounds read low",0.916
same,normalized growth,"S. cerevisiae deletion strains, locus YJR075W, strain HOC1, active compounds read low",0.959
same,normalized growth,"S. cerevisiae deletion strains, locus YKL009W, strain mrt4, active compounds read low",0.713 (active)
same,normalized growth,"S. cerevisiae deletion strains, locus YKL068W, active compounds read low",1.02
same,normalized growth,"S. cerevisiae deletion strains, locus YKL085W, strain MDH1 (second series), active compounds read low",1.03
same,normalized growth,"S. cerevisiae deletion strains, locus YKL085W, strain MDH1, active compounds read low",1.03
same,normalized growth,"S. cerevisiae deletion strains, locus YKL190W, strain CNB1, active compounds read low",1.01
same,normalized growth,"S. cerevisiae deletion strains, locus YKR001C, strain vps1, active compounds read low",0.998
same,normalized growth,"S. cerevisiae deletion strains, locus YLR039C, strain RIC1, active compounds read low",0.995
same,normalized growth,"S. cerevisiae deletion strains, locus YLR058C, strain SHM2, active compounds read low",0.968
same,normalized growth,"S. cerevisiae deletion strains, locus YLR102C, strain apc9, active compounds read low",1.03
same,normalized growth,"S. cerevisiae deletion strains, locus YLR113W, strain HOG1, active compounds read low",0.983
same,normalized growth,"S. cerevisiae deletion strains, locus YLR262C, strain YPT6, active compounds read low",1.06
same,normalized growth,"S. cerevisiae deletion strains, locus YLR268W, strain sec22, active compounds read low",1.07
same,normalized growth,"S. cerevisiae deletion strains, locus YLR330W, strain CHS5, active compounds read low",0.952
same,normalized growth,"S. cerevisiae deletion strains, locus YLR342W, strain FKS1 (second series), active compounds read low",0.891
same,normalized growth,"S. cerevisiae deletion strains, locus YLR371W, strain rom2, active compounds read low",1.11 [resistant] (active)
same,normalized growth,"S. cerevisiae deletion strains, locus YLR418C, strain cdc73, active compounds read low",0.895
same,normalized growth,"S. cerevisiae deletion strains, locus YML016C, strain PPZ1, active compounds read low",0.987
same,normalized growth,"S. cerevisiae deletion strains, locus YML032C, strain rad52, active compounds read low",0.934
same,normalized growth,"S. cerevisiae deletion strains, locus YML124C, strain tub3, active compounds read low",1.04
same,normalized growth,"S. cerevisiae deletion strains, locus YMR078C, strain ctf18, active compounds read low",1.06
same,normalized growth,"S. cerevisiae deletion strains, locus YMR223W, strain ubp8, active compounds read low",1.09
same,normalized growth,"S. cerevisiae deletion strains, locus YMR263W, strain SAP30, active compounds read low",0.935
same,normalized growth,"S. cerevisiae deletion strains, locus YMR307W, strain GAS1, active compounds read low",0.969
same,normalized growth,"S. cerevisiae deletion strains, locus YNL067W, strain RPL9B, active compounds read low",0.946
same,normalized growth,"S. cerevisiae deletion strains, locus YNL128W, strain TEP1, active compounds read low",0.99
same,normalized growth,"S. cerevisiae deletion strains, locus YNL183C, strain NPR1, active compounds read low",0.96
same,normalized growth,"S. cerevisiae deletion strains, locus YNL233W, strain BNI4, active compounds read low",0.889
same,normalized growth,"S. cerevisiae deletion strains, locus YNL250W, strain rad50, active compounds read low",1.05
same,normalized growth,"S. cerevisiae deletion strains, locus YNL271C, strain bni1, active compounds read low",1.17 [resistant] (active)
same,normalized growth,"S. cerevisiae deletion strains, locus YNL298W, strain CLA4, active compounds read low",0.992
same,normalized growth,"S. cerevisiae deletion strains, locus YNL307C, strain MCK1, active compounds read low",1.14 [resistant] (active)
same,normalized growth,"S. cerevisiae deletion strains, locus YNL322C, strain KRE1, active compounds read low",0.999
same,normalized growth,"S. cerevisiae deletion strains, locus YNR052C, strain pop2, active compounds read low",1.03
same,normalized growth,"S. cerevisiae deletion strains, locus YOL006C, strain TOP1, active compounds read low",0.723
same,normalized growth,"S. cerevisiae deletion strains, locus YOL012C, strain htz1",0.822
same,normalized growth,"S. cerevisiae deletion strains, locus YOL147C, strain pex11, active compounds read low",0.969
same,normalized growth,"S. cerevisiae deletion strains, locus YOR061W, strain CKA2, active compounds read low",1
same,normalized growth,"S. cerevisiae deletion strains, locus YOR069W, strain VPS5, active compounds read low",1
same,normalized growth,"S. cerevisiae deletion strains, locus YOR136W, strain idh2, active compounds read low",1.18 [resistant] (active)
same,normalized growth,"S. cerevisiae deletion strains, locus YOR184W, strain ser1, active compounds read low",1.14 [resistant] (active)
same,normalized growth,"S. cerevisiae deletion strains, locus YOR231W, strain MKK1, active compounds read low",0.977
same,normalized growth,"S. cerevisiae deletion strains, locus YOR316C, strain cot1, active compounds read low",1.12 [resistant] (active)
same,normalized growth,"S. cerevisiae deletion strains, locus YPL256C, strain CLN2, active compounds read low",0.982
same,normalized growth,"S. cerevisiae deletion strains, locus YPR119W, strain clb2, active compounds read low",1.11 [resistant] (active)
same,normalized growth,"S. cerevisiae deletion strains, locus YPR141C, strain kar3, active compounds read low",1.07
same,normalized growth,"S. cerevisiae deletion strains, locus YPR163C, strain tif3, active compounds read low",1.07
same,normalized growth,"S. cerevisiae deletion strains, locus YPR167C, strain met16, active compounds read low",1.08 [resistant] (active)
same,normalized growth,"S. cerevisiae deletion strains, strain wtn01, active compounds read low",1.09
same,normalized growth,"S. cerevisiae strains, strain wild type, active compounds read low",0.972
